Data on six compounds can be found in PubChem BioAssay (Tox21).

The nature of experiment [1]: qHTS assay to identify small molecule antagonists of the sonic hedgehog signaling (Shh) pathway (AID 1259369; calls by dose curve; also: nearly all actives have a fitted effect of over 45% in size; also: potency is read from the fitted curve at half-maximal effect). The procedure, abridged: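 Stable Gli1-Luc reporter NIH/3T3 clone; quantitative HTS in stimulated mode with conditioned medium. Luminescence measured after 24hr compound treatment at 37 C.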
Experiment [2] addresses Estrogen receptor beta (Homo sapiens) (UniProt Q92731). The experiment is described as follows: qHTS assay to identify small molecule agonists of the estrogen receptor beta (ER-beta) signaling pathway (AID 1259377; active = well fitted activation curve with a large enough effect in the signal ratio in the repeat runs, not every such curve was filed as active; the % refers to the signal ratio). Put shortly: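 qHTS in ER-beta-UAS-bla HEK293T cells: 6 hr settling, then 16 hr compound at 37C, then LiveBLAzer substrate 2 h at RT before fluorescence reading.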
For orientation: Quantitative high-throughput screening tests each substance at several concentrations.

The target is the same in experiment [3]. The experiment is described as follows: qHTS assay to identify small molecule antagonists of the estrogen receptor beta (ER-beta) signaling pathway (AID 1259378; active = well fitted inhibition curve with a large enough effect in the signal ratio in the repeat runs, not every such curve was filed as active; the % refers to the signal ratio). The procedure, abridged: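 ER-beta-UAS-bla HEK293T (GripTite) cells in 2% charcoal-stripped FBS medium were preincubated 6 hr at 37C, dosed with compound, then stimulated with 1 nM E2 (final) for 16 hr; beta-lactamase reporter read by B/G FRET fluorescence after 2 hr substrate loading.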

A short description of experiment [4]: qHTS assay to identify small molecule agonists of the androgen receptor (AR) signaling pathway in the presence of an antagonist - cell viability counter screen (AID 1259379).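 Also: MDA-kb2 human breast cancer cells carrying an MMTV luciferase reporter; series mostly up to about 92 µM; nearly all actives have a fitted effect of over 25% in size.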 The procedure, abridged:
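Nilutamide-containing (3.0uM final) MDA-kb2 cultures, 3,000 cells/well, were treated with compounds across 15 concentrations. After 16 hr at 37C with no CO2, cell viability was determined by CellTiter-Fluor fluorescence in the luciferase assay wells.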

Experiment [5] is described as follows: qHTS assay to identify small molecule antagonists of the estrogen receptor beta (ER-beta) signaling pathway - cell viability counter screen (AID 1259382). Also: series mostly up to about 92 µM; nearly all actives have a fitted effect of over 55% in size. The procedure, abridged:
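Viability is scored by CellTiter-Glo luminescence (30 min, room temperature) in ER-beta-UAS-bla HEK293T wells already read for reporter fluorescence. Compound exposure lasts 16 hr at 37C alongside 1nM 17-beta-estradiol in charcoal-stripped serum medium.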

A short description of experiment [6]: qHTS assay to identify small molecule agonists or antagonists of the thyroid stimulating hormone receptor (TSHR) signaling pathway - wild type cell line counter screen (AID 1259384; calls by dose curve). Put shortly: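 Wild-type HEK293 cells were plated 18 h at 37 C/5% CO2, pin-dosed with compound plus Ro20-1724 medium, held 30 min at room temperature, then given cAMP-d2 and anti-cAMP-cryptate; fluorescence was read after 1 h. Fifteen concentrations, triplicate.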

A short description of experiment [7]: qHTS assay to identify small molecule agonists of the estrogen receptor alpha (ER-alpha) signaling pathway in the presence of an antagonist - cell viability counter screen (AID 1259386).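 Also: series mostly up to about 92 µM; cells exposed to compounds for 22 h at 37 °C before the viability read; nearly all actives have a fitted effect of over 30% in size.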 The procedure, abridged:
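In this counter screen, compound effects on VM7Luc4E2 viability were tested in the presence of the antagonist ICI-182,780 at 10.0nM final. Compounds were dosed at 15 concentrations, exposure lasted 22hr, and the CellTiter-Fluor signal was read.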

Experiment [8] addresses Progesterone receptor (Homo sapiens) (UniProt P06401). Description: qHTS assay to identify small molecule agonists of the progesterone receptor (PR) signaling pathway (AID 1346784; calls by dose curve; also: nearly all actives have a fitted effect of over 30% in size). Put shortly:
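Fluorescence from LiveBLAzer B/G FRET substrate cleavage (2 hr, RT) reported PR activation in PR-UAS-bla HEK 293T cells treated 16 hr at 37C/5% CO2 with compounds; medium contained 2% charcoal-stripped FBS.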

Experiment [9] has the same target. Description: qHTS assay to identify small molecule antagonists of the progesterone receptor (PR) signaling pathway (AID 1346795; active = well fitted inhibition curve with a large enough effect in the signal ratio in the repeat runs, not every such curve was filed as active; the % refers to the signal ratio; also: potency is read from the fitted curve at half-maximal effect). The procedure, abridged: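 Fluorescence intensity measured 2 hr after adding beta-lactamase FRET substrate to PR-UAS-bla HEK293T cells that had been co-treated 16 hr with compound and 1 nM R5020 (final concentration) in 2% charcoal-stripped FBS.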

The nature of experiment [10]: qHTS assay to identify small molecule antagonists of the progesterone receptor (PR) signaling pathway - cell viability counter screen (AID 1346798). Also: series mostly up to about 92 µM; nearly all actives have a fitted effect of over 50% in size. Put shortly:
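CellTiter-Glo luminescence; PR-UAS-bla HEK293T, 3,000 cells/well; compound + R5020, 16 hr, 37C/5% CO2; 30 min RT before read.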

Experiment [11] can be described thus: qHTS assay to identify small molecule agonists of the progesterone receptor (PR) signaling pathway - cell viability counter screen (AID 1346799; calls by dose curve; also: nearly all actives have a fitted effect of over 45% in size). Put shortly: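 In parallel with the beta-lactamase readout, cytotoxicity toward PR-UAS-bla HEK293T cells was measured by CellTiter-Glo luminescence following 16 hr compound incubation in 2% charcoal-stripped FBS medium.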

Experiment [12] can be described thus: qHTS assay to identify small molecule antagonists of the TGF-beta/Smad signaling pathway - cell viability counter screen (AID 1346824). Also: nearly all actives have a fitted effect of over 50% in size. The procedure, abridged:
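SBE-bla HEK 293T cells were plated overnight at 37 C, then given compounds in DMSO plus TGF-beta1 (added as 0.25 ng/mL solution) for 5 hr. After the bla read, CellTiter-Glo was added to the same wells and luminescence read after 30 min at room temperature.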

The nature of experiment [13]: qHTS assay to identify small molecule agonists of the TGF-beta/Smad signaling pathway - cell viability counter screen (AID 1346829). Also: top concentration of the series differs between compounds; nearly all actives have a fitted effect of over 45% in size. Put shortly:
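HEK 293T SBE-bla line, 5 hr compound exposure at 37 C, multiplexed CellTiter-Glo viability read by luminescence.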

Experiment [14] can be described thus: qHTS assay to identify small molecule agonists of the TGF-beta/Smad signaling pathway (AID 1346859; active = well fitted activation curve with a large enough effect in the signal ratio in the repeat runs, not every such curve was filed as active; the % refers to the signal ratio; also: series mostly up to about 77 µM). Put shortly:
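After overnight seeding, SBE-bla HEK 293T cells are dosed with compounds in DMSO and kept 5 hr at 37 C, 5% CO2. LiveBLAzer-type FRET substrate is then applied for 2 hr at room temperature.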

The nature of experiment [15]: qHTS assay to identify small molecule agonists of the estrogen receptor beta (ER-beta) signaling pathway - cell viability counter screen (AID 1259380). Also: nearly all actives have a fitted effect of over 30% in size. The procedure, abridged: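 Steps: plate ER-beta-UAS-bla HEK293T cells, rest 6 hr; add compounds in DMSO; incubate 16 hr at 37C, 5% CO2; add FRET substrate 2 hr; add CellTiter-Glo, wait 30 min at room temperature; read luminescence.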

For experiment [16], the target named is Estrogen receptor (Homo sapiens) (UniProt P03372). The experiment is described as follows: qHTS assay to identify small molecule agonists of the estrogen receptor alpha (ER-alpha) signaling pathway in the presence of an antagonist (AID 1259383; calls by dose curve; also: top concentration of the series differs between compounds; nearly all actives have a fitted effect of over 15% in size). Put shortly:
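Readout was ERE-driven luciferase luminescence in VM7Luc4E2 cells, which express full-length ER-alpha endogenously. Compounds were tested at 15 concentrations for 22hr alongside 10.0nM ICI-182,780 (final concentration).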

Experiment [17] concerns the target Thyrotropin receptor (Homo sapiens) (UniProt P16473). Description: qHTS assay to identify small molecule antagonists of the thyroid stimulating hormone receptor (TSHR) signaling pathway (AID 1259385; calls by dose curve; also: nearly all actives have a fitted effect of over 20% in size). Put shortly: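 TSHR-HEK293 cells were plated and held 18 h at 37C/5% CO2, then given compound plus Ro20-1724 and stimulated with TSH at 1.5 ng/mL final. After 30 min at room temperature, cAMP was detected with cAMP-d2/anti-cAMP-cryptate (1 h) by fluorescence.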

The target in experiment [18] is Thyrotropin-releasing hormone receptor (Homo sapiens) (UniProt P34981). Description: qHTS assay to identify small molecule antagonists of the thyrotropin-releasing hormone receptor (TRHR) signaling pathway (AID 1346877; active = well fitted inhibition curve with a large enough effect in the repeat runs, not every such curve was filed as active; also: series mostly up to about 51 µM). Put shortly: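 Kinetic fluorescence (3 min, 1 s resolution) following stimulation with TRH at 1 nM final; HEK293 cells bearing human TRHR; 5 min compound preincubation at RT; concentration-response over 15 points, triplicates.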
Thyrotropin-releasing hormone receptor (Homo sapiens), sequence (P34981 whole entry, looked up): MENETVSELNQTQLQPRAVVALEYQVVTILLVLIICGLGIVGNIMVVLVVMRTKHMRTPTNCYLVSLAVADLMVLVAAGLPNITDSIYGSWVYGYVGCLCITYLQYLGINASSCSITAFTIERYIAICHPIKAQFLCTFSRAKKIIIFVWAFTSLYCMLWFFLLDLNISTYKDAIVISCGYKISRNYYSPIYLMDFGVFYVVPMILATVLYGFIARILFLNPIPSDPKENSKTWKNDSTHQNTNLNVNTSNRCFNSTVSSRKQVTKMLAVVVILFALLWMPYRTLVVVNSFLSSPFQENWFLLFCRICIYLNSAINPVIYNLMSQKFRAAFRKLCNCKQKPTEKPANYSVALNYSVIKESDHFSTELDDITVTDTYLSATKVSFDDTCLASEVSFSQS

Experiment [19] shares this target. The experiment is described as follows: qHTS assay to identify small molecule agonists of the thyrotropin-releasing hormone receptor (TRHR) signaling pathway (AID 1346891; calls by dose curve;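 also: HEK293 cells expressing TRHR with calcium dye readout; series mostly up to about 58 µM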). The procedure, abridged:
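Compounds were tested as agonists at 15 concentrations, in triplicate, on TRHR-Hek293 cells; calcium-sensitive dye fluorescence was recorded for 3 min following addition.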

Each structure is given as a SMILES string. Inconclusive results are not listed. The source holds several records for some structures; these can differ, active in one and inactive in another. The source made the active and inactive calls. Unless noted, calls follow the shape of the dose curve; as a rule, active = well fitted curve in the direction sought with a large enough effect in the repeat runs; inconclusive = weak or mixed curves; inactive = no such curve, though single readings can be large; an effect the other way counts as inactive or inconclusive.

Progesterone receptor (Homo sapiens), sequence (P06401 whole entry, looked up): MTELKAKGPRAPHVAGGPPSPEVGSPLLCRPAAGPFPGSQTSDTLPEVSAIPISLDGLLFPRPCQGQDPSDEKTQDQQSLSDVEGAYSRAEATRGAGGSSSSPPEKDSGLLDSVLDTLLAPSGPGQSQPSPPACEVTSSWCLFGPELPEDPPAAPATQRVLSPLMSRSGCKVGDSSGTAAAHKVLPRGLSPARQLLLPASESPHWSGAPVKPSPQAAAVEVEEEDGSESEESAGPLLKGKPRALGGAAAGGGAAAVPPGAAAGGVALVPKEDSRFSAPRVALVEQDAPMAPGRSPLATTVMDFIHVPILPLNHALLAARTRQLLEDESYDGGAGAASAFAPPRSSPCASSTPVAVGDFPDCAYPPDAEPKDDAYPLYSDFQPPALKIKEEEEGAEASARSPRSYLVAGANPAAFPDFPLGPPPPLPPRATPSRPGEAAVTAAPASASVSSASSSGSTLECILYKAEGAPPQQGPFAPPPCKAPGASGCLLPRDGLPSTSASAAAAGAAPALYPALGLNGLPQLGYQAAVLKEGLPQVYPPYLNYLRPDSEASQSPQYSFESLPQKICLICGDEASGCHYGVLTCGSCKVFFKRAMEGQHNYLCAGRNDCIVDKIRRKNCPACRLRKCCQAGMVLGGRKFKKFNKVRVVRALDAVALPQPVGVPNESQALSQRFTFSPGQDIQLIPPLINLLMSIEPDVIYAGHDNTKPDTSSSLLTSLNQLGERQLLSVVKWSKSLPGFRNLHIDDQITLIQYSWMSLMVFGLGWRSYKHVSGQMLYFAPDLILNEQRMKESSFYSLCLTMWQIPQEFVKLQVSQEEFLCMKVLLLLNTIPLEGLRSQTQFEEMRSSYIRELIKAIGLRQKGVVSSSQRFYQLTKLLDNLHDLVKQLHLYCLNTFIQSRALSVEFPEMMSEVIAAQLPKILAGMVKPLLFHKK
Thyrotropin receptor (Homo sapiens), sequence (P16473 whole entry, looked up): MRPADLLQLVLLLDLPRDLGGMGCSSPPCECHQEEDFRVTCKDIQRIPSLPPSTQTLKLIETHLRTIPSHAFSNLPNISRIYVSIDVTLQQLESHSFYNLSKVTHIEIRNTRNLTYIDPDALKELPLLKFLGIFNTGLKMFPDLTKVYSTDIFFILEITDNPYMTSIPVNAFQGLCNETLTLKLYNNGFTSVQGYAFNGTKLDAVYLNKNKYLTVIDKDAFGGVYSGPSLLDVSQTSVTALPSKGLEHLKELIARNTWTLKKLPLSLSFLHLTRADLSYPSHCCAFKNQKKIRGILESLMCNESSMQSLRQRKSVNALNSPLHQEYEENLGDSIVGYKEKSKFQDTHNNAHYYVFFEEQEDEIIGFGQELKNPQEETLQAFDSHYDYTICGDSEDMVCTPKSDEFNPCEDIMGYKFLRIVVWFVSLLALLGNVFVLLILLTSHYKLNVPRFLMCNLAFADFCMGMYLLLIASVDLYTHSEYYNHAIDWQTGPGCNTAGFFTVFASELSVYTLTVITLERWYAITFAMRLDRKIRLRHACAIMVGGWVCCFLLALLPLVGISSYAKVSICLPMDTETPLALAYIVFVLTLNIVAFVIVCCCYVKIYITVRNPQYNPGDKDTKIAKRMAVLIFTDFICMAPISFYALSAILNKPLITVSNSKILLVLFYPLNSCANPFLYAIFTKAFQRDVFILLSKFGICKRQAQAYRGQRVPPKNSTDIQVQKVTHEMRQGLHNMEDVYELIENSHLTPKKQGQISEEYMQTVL
Estrogen receptor beta (Homo sapiens), sequence (Q92731 whole entry, looked up): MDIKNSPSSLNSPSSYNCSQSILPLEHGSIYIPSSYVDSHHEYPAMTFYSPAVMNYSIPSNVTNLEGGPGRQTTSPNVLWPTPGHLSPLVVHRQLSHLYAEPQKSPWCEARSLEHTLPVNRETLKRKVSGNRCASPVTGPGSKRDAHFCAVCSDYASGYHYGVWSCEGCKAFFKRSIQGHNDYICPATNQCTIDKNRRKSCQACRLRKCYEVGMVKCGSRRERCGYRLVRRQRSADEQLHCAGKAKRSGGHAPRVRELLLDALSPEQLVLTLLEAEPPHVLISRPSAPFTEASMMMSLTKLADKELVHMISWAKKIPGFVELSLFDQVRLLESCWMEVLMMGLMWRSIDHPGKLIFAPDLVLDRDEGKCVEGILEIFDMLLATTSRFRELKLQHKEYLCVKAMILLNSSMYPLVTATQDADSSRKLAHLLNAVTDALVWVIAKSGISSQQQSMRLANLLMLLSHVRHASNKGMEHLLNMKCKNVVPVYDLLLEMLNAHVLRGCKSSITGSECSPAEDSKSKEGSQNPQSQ
Estrogen receptor (Homo sapiens), sequence (P03372 whole entry, looked up): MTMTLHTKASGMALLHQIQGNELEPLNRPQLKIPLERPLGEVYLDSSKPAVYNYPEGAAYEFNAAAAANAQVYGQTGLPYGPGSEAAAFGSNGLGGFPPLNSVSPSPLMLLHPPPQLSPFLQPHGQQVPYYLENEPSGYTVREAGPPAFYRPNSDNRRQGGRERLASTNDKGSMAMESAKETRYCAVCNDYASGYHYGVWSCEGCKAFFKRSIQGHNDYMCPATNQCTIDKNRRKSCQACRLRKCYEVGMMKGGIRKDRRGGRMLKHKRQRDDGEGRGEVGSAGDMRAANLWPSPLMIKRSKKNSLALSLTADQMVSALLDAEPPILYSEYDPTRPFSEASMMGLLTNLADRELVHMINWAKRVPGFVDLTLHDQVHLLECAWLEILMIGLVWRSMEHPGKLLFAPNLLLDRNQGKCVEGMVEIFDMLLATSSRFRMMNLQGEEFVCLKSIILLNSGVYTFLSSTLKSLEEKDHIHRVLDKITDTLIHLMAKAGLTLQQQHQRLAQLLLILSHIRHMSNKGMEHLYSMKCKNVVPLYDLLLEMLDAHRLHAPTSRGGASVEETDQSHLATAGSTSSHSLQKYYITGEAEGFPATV

`CN(CCOc1ccc(CC2SC(=O)NC2=O)cc1)c1ccccn1` (stereo not drawn): the Potency result in [1], in [2], in [3], in [4], in [5] and in [7] was “inactive” throughout. For the same compound, the Potency result in [8], in experiment [10], in [11], in experiment [12] and in [13] was “inactive” in each case. Also, the outcome in [6] and in [14] was inactive. The Potency in [9] is 48.3 µM (active) and inactive.

For the compound `CC1COc2ccccc2N1C(=O)C(Cl)Cl` (stereo not drawn), the Potency in [1] is 15.3 µM (active). Also, the Potency entry in experiment [2], in [3], in experiment [15], in experiment [5], in [16] and in experiment [7] was “inactive” throughout. In addition, the Potency result in experiment [8], in experiment [13] and in experiment [19] was “inactive” in each case. The compound was classed as inactive in experiment [6], in experiment [17], in experiment [14] and in experiment [18].

`CC1=C(CC(=O)O)c2cc(F)ccc2/C1=C\c1ccc(S(C)=O)cc1` (stereo not drawn): the Potency entry in experiment [1], in [2], in experiment [3], in [4], in [15] and in experiment [5] was “inactive” each time. Besides, the Potency entry in experiment [7], in experiment [8], in experiment [10], in experiment [11], in [12] and in experiment [13] was “inactive” each time. Also, the result in experiment [6] and in [17] was inactive.

With `OCCOCCOCCOCCO`, the Potency result in experiment [1], in [2], in experiment [3], in experiment [4], in experiment [15] and in experiment [5] was “inactive” in each case. Also, the Potency result in experiment [7], in experiment [8], in experiment [9], in experiment [10], in experiment [11] and in [12] was “inactive” throughout. Further, the Potency entry in experiment [13] and in [19] was “inactive” each time. Moreover, the outcome in experiment [6], in [17], in experiment [14] and in experiment [18] was inactive.

On to `OCC#CCO`, for which the Potency entry in experiment [1], in [2], in [3], in [4], in [15] and in experiment [5] was “inactive” throughout. Further, the Potency entry in experiment [7], in experiment [8], in experiment [9], in experiment [10], in [11] and in experiment [12] was “inactive” throughout. Besides, the Potency entry in [13] and in experiment [19] was “inactive” each time. Moreover, the outcome in [6], in [17], in [14] and in experiment [18] was inactive.

Regarding `O=C(Cl)c1c(Cl)c(Cl)c(C(=O)Cl)c(Cl)c1Cl`, the Potency result in [1], in [2], in [3], in experiment [4], in experiment [15] and in experiment [5] was “inactive” each time. In addition, the Potency entry in [7], in experiment [8], in experiment [10], in [11], in [12] and in experiment [13] was “inactive” throughout. In [19], the Potency entry was “inactive”. The result in [14] and in experiment [18] was inactive.
